Experiments:
Assay in all cases: PBM binding z-score (relative to random genomic background probes); higher = stronger binding; sequences stand for … in GC…GCGATTGACAGCGTAGAATGAAGG
[1] = test system: FXR:RXRa (NR concentration 270 nM, RXRa partner concentration 90 nM)
Procedure, shortened: (§1)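 Regression normalization was applied to scanned fluorescence from custom Agilent 4×180K protein-binding microarrays. Before scanning, arrays were incubated 1 h with ligand-free nuclear receptor dimers, and binding was detected with antibodies against each partner (one per run). Binding z-scores use the random background probes as reference.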

[2] = test system: LXRa:RXRa (NR concentration 270 nM, RXRa partner concentration 90 nM)
Procedure, shortened: as §1

[3] = test system: LXRa homodimer (NR concentration 270 nM)
Procedure, shortened: as §1

[4] = test system: LXRb:RXRa (NR concentration 270 nM, RXRa partner concentration 90 nM)
Procedure, shortened: as §1

[5] = test system: LXRb homodimer (NR concentration 270 nM)
Procedure, shortened: as §1

[6] = test system: PPARa:RXRa (NR concentration 270 nM, RXRa partner concentration 90 nM)
Procedure, shortened: as §1

[7] = test system: PPARg:RXRa (NR concentration 180 nM, RXRa partner concentration 90 nM)
Procedure, shortened: as §1

[8] = test system: PPARg:RXRa 270nM:90nM, anti-RXR (NR concentration 270 nM, RXRa partner concentration 90 nM)
Procedure, shortened: as §1

[9] = test system: PPARg:RXRa 30nM:10nM, anti-RXR (NR concentration 30 nM, RXRa partner concentration 10 nM)
Procedure, shortened: as §1

[10] = test system: PPARg:RXRa 90nM:30nM, anti-RXR (NR concentration 90 nM, RXRa partner concentration 30 nM)
Procedure, shortened: as §1

[11] = test system: PPARg:RXRa DBDmut IVT, anti-RXR (DBD mutation: RXRa K156A/R161A, NR concentration 270 nM, RXRa partner concentration 90 nM)
Procedure, shortened: as §1

[12] = test system: PPARg:RXRa IVT, anti-PPARg (NR concentration 270 nM, RXRa partner concentration 90 nM)
Procedure, shortened: as §1

[13] = test system: PPARg DBDmut:RXRa IVT, anti-PPARg (DBD mutation: PPARg1 K132A/R137A, NR concentration 270 nM, RXRa partner concentration 90 nM)
Procedure, shortened: as §1

[14] = test system: PPARg DBDmut IVT, anti-PPARg (DBD mutation: PPARg1 K132A/R137A, NR concentration 270 nM)
Procedure, shortened: as §1

[15] = test system: PPARg homodimer (NR concentration 180 nM)
Procedure, shortened: as §1

[16] = test system: PXR:RXRa (NR concentration 270 nM, RXRa partner concentration 90 nM)
Procedure, shortened: as §1

[17] = test system: PXR homodimer (NR concentration 270 nM)
Procedure, shortened: as §1

[18] = test system: RARa:RXR (NR concentration 270 nM, RXRa partner concentration 90 nM)
Procedure, shortened: as §1

[19] = test system: RARa homodimer (NR concentration 270 nM)
Procedure, shortened: as §1

[20] = test system: RARb:RXRa (NR concentration 270 nM, RXRa partner concentration 90 nM)
Procedure, shortened: as §1

| Sequence | PBM binding z-score [1] | PBM binding z-score [2] | PBM binding z-score [3] | PBM binding z-score [4] | PBM binding z-score [5] | PBM binding z-score [6] | PBM binding z-score [7] | PBM binding z-score [8] | PBM binding z-score [9] | PBM binding z-score [10] | PBM binding z-score [11] | PBM binding z-score [12] | PBM binding z-score [13] | PBM binding z-score [14] | PBM binding z-score [15] | PBM binding z-score [16] | PBM binding z-score [17] | PBM binding z-score [18] | PBM binding z-score [19] | PBM binding z-score [20] |
| --- | --- | --- | --- | --- | --- | --- | --- | --- | --- | --- | --- | --- | --- | --- | --- | --- | --- | --- | --- | --- |
| TCTTGTAGATCAAAGGCTAAGAAAGCCGAAGCCT | 0.284 | 0.0908 | -0.472 | -0.0772 | -0.625 | 1.68 | 3.24 | 4.87 | 4.4 | 5.12 | 1.65 | 1.23 | 0.137 | 0.157 | -0.136 | -0.183 | -0.625 | 0.0326 | -0.389 | 0.153 |
| ATCTCTAGGTAACCAAGTTCAGAGAATGCCGAAC | 0.204 | 0.722 | 0.915 | 0.628 | 0.739 | 1.2 | 0.721 | 0.986 | -0.0566 | 0.52 | 3.4 | 2.88 | 1.18 | 0.83 | 0.879 | 2.15 | 1.71 | 0.548 | 0.605 | 1.22 |
| TCGAGTAGGTTACCATTGGGGCATTCAGCTTTCT | 0.101 | 1.68 | -0.373 | 0.964 | -0.492 | 0.792 | 0.0586 | 1.23 | 0.995 | 1.17 | 3.26 | 2.88 | -0.0492 | -0.763 | -0.00669 | 0.0838 | -0.677 | 0.409 | -0.577 | 0.817 |
| ATATGTAGGTTATCGGGACATTCAGTTTGCGCAT | 0.568 | 0.813 | 0.715 | 0.858 | 0.692 | 3.3 | 5.05 | 4.45 | 2.25 | 3.45 | 7.42 | 6.98 | 2.35 | 2.08 | 2.64 | 0.647 | 1.45 | 0.532 | 1.55 | 1.06 |
| CCGACAGGGGCAAAGGTTACCATACTCAGTACGA | 2.65 | 2.32 | -0.14 | 2.73 | -0.622 | 4.74 | 7.39 | 7.14 | 5.17 | 7.95 | 0.215 | 3.27 | -0.209 | -0.953 | 1.78 | 3.35 | -0.101 | 5.32 | -0.576 | 2.89 |
| GTCCCAAGGTGAATAGGTCGTTGATGAGTAGGCG | 0.85 | 0.873 | -0.08 | 0.623 | -0.403 | 2.26 | 1.19 | 1.4 | 0.109 | 0.815 | 1.17 | 2.18 | -0.477 | -0.0374 | 1.53 | 0.817 | 0.264 | 2 | 0.909 | 2.12 |
| TCTCGGAGGACACGAAGGTCGGAGCTTTCCAGAG | 0.628 | -0.0853 | -0.898 | -0.334 | -1.43 | 0.339 | -0.0942 | 1.17 | 1.87 | 1.67 | 1.25 | 0.119 | -2.18 | -1.55 | -0.462 | 0.265 | -0.139 | 0.366 | -1.24 | 1.81 |
| CTACCAAGGTGAACAACGTCGTTGATTACTATTC | 0.772 | 0.327 | -0.307 | 0.812 | -0.301 | 1.29 | 0.69 | 0.538 | -0.133 | 0.52 | 2.88 | 2.23 | 0.00253 | 0.341 | -0.432 | 0.189 | -0.322 | 0.739 | 0.243 | 1.68 |
| GCTGTTAGTTGAAAGGGCAACCGAATGATTCTCG | 0.495 | 0.93 | -0.0723 | 0.717 | 0.0485 | 2.12 | 1.42 | 2.9 | 0.9 | 2.33 | 0.247 | 0.541 | 0.463 | 0.0066 | 1.39 | 0.665 | 0.0448 | 1.48 | 0.147 | 2.08 |
| CGAACTTGGTCAAGGACAGTGAATCTCCGCACGC | 0.162 | -0.375 | -0.73 | -0.622 | -1.03 | -0.114 | 0.382 | 0.0325 | -0.999 | -0.567 | 1.01 | 0.689 | -0.557 | -0.422 | -0.784 | -0.25 | -0.515 | -0.377 | -0.435 | 1.34 |
| CCGATTGGGGCAAGGTTACCATAACGCACAGCCA | 0.189 | 0.481 | -0.246 | 0.649 | -1.05 | 1.28 | 1.44 | 1.49 | 0.0472 | 0.943 | 1.32 | 1.29 | -0.839 | -0.45 | 0.0331 | 0.36 | -0.458 | 0.793 | -0.365 | 1.67 |
| TCTTGTGGATCAATAGAGGTTAAGAAAGTGCGCT | 0.938 | 3.27 | 0.355 | 1.91 | 0.376 | 1.63 | -0.178 | 1.51 | 2.31 | 1.64 | 1.7 | 0.901 | 0.673 | 0.819 | 0.64 | 2.88 | 0.306 | 1.69 | 0.244 | 0.915 |
| TCTAGTTGGTCAAACGTCACACACTCGAAATGCG | 0.778 | 0.664 | 0.422 | 0.693 | 0.281 | 2.06 | 3.61 | 4.92 | 4.37 | 5.13 | 3.29 | 2.32 | 0.65 | 1.11 | 1.05 | 0.699 | 0.241 | 0.948 | 0.646 | 1.2 |
| CCTAGTTGGTCAAGGTCACACAAGCTATAGGTAC | 4.29 | 3.95 | 1.98 | 3.76 | 1.03 | 4.21 | 3.5 | 4.1 | 1.36 | 2.63 | 2.43 | 4.01 | 1.16 | 1.04 | 4.16 | 4.47 | 2.97 | 4.29 | 2.77 | 4.33 |
| CCGACTGCGGCAAAGGTTACCATACTCAGTACGA | 0.819 | 1.26 | 0.087 | 1.73 | -0.464 | 2.59 | 2.8 | 4.2 | 2.28 | 4.38 | 0.233 | 0.732 | 0.0182 | 0.245 | 0.843 | 1.61 | -0.16 | 2.57 | 0.118 | 1.82 |
| CCAGCTAGGTCATGGTCAGCTAATCTACAGTATG | 3.52 | 2.28 | 0.125 | 1.63 | -0.361 | 3.57 | 2.98 | 3.29 | 0.995 | 2.17 | 4.7 | 4.17 | 0.901 | 0.516 | 1.52 | 1.12 | -0.327 | 2.34 | 0.48 | 3.97 |
| AGAATGAGGTAAAGATCAGGGAAACAGAATACAT | 0.438 | 0.311 | -0.176 | 0.517 | -0.108 | 0.991 | 2 | 2.05 | 0.928 | 1.67 | 1.72 | 1.73 | 1.8 | 0.935 | 0.296 | 0.125 | 0.151 | 0.265 | 0.446 | 0.258 |
| CCTAGTGGGCCAAAAAGGTCATTGATGCCGATAA | 3.3 | 4.12 | 3.05 | 3.87 | 0.134 | 4.56 | 3.16 | 3.97 | 1.73 | 3.24 | 3.84 | 4.01 | -0.411 | -0.658 | 3.24 | 4.65 | 3.02 | 4.62 | 1.5 | 3.94 |

From the supplement of paper PMC6555819
